Values joined by “and” are separate entries in the source; they are usually repeats but may differ in a detail not shown here. Identical values can stand only once. The source holds several records for some structures; these can differ, active in one and inactive in another. Active and inactive are the calls of the source. Rule for the calls: active = hit-call score of the fitted dose curve at least 0.9, where 1 is the maximum; inactive = score below 0.9.
Experiment: BSK_4H_SRB: Viability Assessment in the BioMAP Diversity Plus: 4H Assay (AID 2283027);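 for AC50: curves fitted both ways versus DMSO so AC50 may be loss or gain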
Settings: primary human endothelial cells (HUVEC)
Description: BSK_4H is a cell-based, multiplexed-readout assay that uses umbilical vein endothelium, a human vascular primary cell, with measurements taken at 24 hours after chemical dosing in a 96-well plate.BSK_4H_SRB is an assay component measured in the BSK_4H assay. It measures […] related to cell death using Sulforhodamine staining technology.Data from the assay component BSK_4H_SRB was analyzed into 1 assay endpoint. This assay endpoint, BSK_4H_SRB, was analyzed with bidirectional fitting relative to DMSO as the negative control and baseline of activity. Using a type of viability reporter, gain or loss-of-signal activity can be used to understand changes in the signaling. Furthermore, this assay endpoint can be referred to as a primary readout, because this assay has produced multiple assay endpoints where this one serves a signaling function. To generalize the intended target to other relatable targets, this assay endpoint is annotated to the cell morphology intended target family, where the subfamily is cell conformation.
The levels of cell surface (or secreted, indicated by the prefix "s") biomarker endpoints were measured by ELISA. Overt cytotoxicity to cells in confluent adherent cultures (all systems other than the BT system) was assessed by measuring total protein levels using sulforhodamine B (SRB) staining in parallel cultures at the time of biomarker measurements, indicated as SRB endpoints. For proliferation assays for adherent cell types, individual cell types are cultured at sub-confluence and relative cell numbers quantified by SRB staining at time points optimized for each system (48 h: 3C and CASM3C systems; 72 h: BT and HDF3CGF systems; 96 h: SAg system). SRB was performed by staining cells with 0.1% SRB after fixation with 10% TCA and reading wells at 560 nm.Viability and proliferation of PBMC (T cells) was quantified by Alamar Blue reduction for the SAg and BT systems. For PBMC viability (referred to as PBMC Cytotoxicity within the assay endpoint names), cells were plated (75,000/well in a 96-well plate) and then chemical samples added for 1 h before addition of activators, SEB and TSST-1 (20 ng/mL final concentration each). Cells were incubated for 90 h. Then, Alamar Blue (20 uL/well) (Invitrogen, Cat DAL1100) was added for 6 h, and the plates were read with a fluorescence microplate reader at 546/580 nm (excitation/emission). For PBMC proliferation, cells were plated and activated as above but incubated for only 16 h prior to addition of Alamar Blue. Plates were read after 6 h.

| Compound | outcome | AC50 |
| --- | --- | --- |
| CCNS(=O)(=O)C(F)(F)C(F)(F)C(F)(F)C(F)(F)C(F)(F)C(F)(F)C(F)(F)C(F)(F)F | inactive | 45.1 µM (active) and 47.3 µM (active) |
| Cn1cc(-c2ccccc2)c(=O)c(-c2cccc(C(F)(F)F)c2)c1 | inactive | – |
| Cc1ccc(N=C=O)cc1N=C=O | inactive | – |
| CC(C)COC(=O)c1ccccc1C(=O)OCC(C)C | inactive | – |
| ClCCOCCCl | inactive | – |
| CCN(CC)CCO | inactive | – |
| Nc1ccc([N+](=O)[O-])cc1 | inactive | – |
| Clc1ccc(Cl)c(Cl)c1 | inactive | – |
| O=C1CCCO1 | inactive | – |
| Cc1cc(N=Nc2ccccc2C)ccc1N | – | 5.17 µM (active) |
| CCCCCOC(=O)c1ccccc1C(=O)OCCCCC | inactive | – |
| [Cl-].[Cl-].[Hg+2] | – | 20 µM (active) |
| CS(=O)(=O)NC(=O)c1cc(Oc2ccc(C(F)(F)F)cc2Cl)ccc1[N+](=O)[O-] | inactive | – |
| CO[C@@H]1[C@H](OC(=O)NC(=O)CCl)CC[C@]2(CO2)[C@H]1[C@@]1(C)O[C@@H]1CC=C(C)C | inactive | – |
| CCC12COCN1COC2 | inactive | – |
| CNC(=O)Oc1cccc2c1OC(C)(C)C2 | inactive | – |
| CCCCCCCCn1sccc1=O | – | 21 µM (active) |
| O=P(OCCCl)(OCCCl)OCCCl | inactive | – |
| CN(C)c1ccccc1 | inactive | – |
| Nc1ccc(Cl)cc1N | inactive | – |

| Compound | outcome | AC50 |
| --- | --- | --- |
| CN(C)[C@@H]1C(=O)C(C(N)=O)=C(O)[C@@]2(O)C(=O)C3=C(O)c4c(O)cccc4[C@@](C)(O)[C@H]3C[C@@H]12 | inactive | – |
| Nc1cc(Cl)cc(C(=O)O)c1Cl | inactive | – |
| CCCCCCCCOC(=O)c1ccc(C(=O)OCCCCCCCC)c(C(=O)OCCCCCCCC)c1 | inactive | – |
| CCCCOC(=O)c1ccccc1C(=O)OCc1ccccc1 | inactive | – |
| OCCOCCO | inactive | – |
| [As]#[In] | inactive | – |
| Cc1ccc([N+](=O)[O-])cc1 | inactive | – |
| O=[N+]([O-])c1ccc(Oc2ccc(Cl)cc2Cl)cc1 | inactive | – |
| CCC(C)c1ccc(O)cc1 (stereo not given) | inactive | – |
| Clc1ccc(C(c2ccc(Cl)cc2)C(Cl)Cl)cc1 | – | 29.3 µM (active) |
| Cc1cccc(N)c1N | inactive | – |
| c1ccc(NNc2ccccc2)cc1 | inactive | – |
| c1ccc2c(c1)oc1ccccc12 | inactive | – |
| COC(=O)Nc1nc2ccccc2[nH]1 | – | 14.5 µM (active) |
| c1ccc(N=Nc2ccccc2)cc1 | inactive | – |
| CC(O)CCO (stereo not given) | inactive | – |
| CCC[CH2][Sn]([Cl])([CH2]CCC)[CH2]CCC | – | 0.148 µM (active) |
| COP(=S)(OC)SCN1C(=O)c2ccccc2C1=O | inactive | – |
| Clc1ccccc1Cl | inactive | – |

Reference: PubChem BioAssay (EPA / NIEHS)
